BoNT-F LC inh = BoNT/F light chain protease inhibitors, primary screen, biochemical, flow cytometry, MLPCN library; Botulinum neurotoxin type F light chain protease (Clostridium botulinum); Multiplex microsphere protease cleavage assay; inhibition, % at 10 µM; hit rate 0.22% among 360,000; AID 588497, 2011; in the data active means inhibition above about 35%, passing the limit was not always enough; inconclusive means no clear call, values can overlap the other calls; further: plate controls were buffer without enzyme for full effect and enzyme alone for no effect
Autofluor counter = compound fluorescence in toxin protease inhibitor counterscreen; fluorescence intensity (test concentration not listed); hit rate 3.1% among 360,000; compound autofluorescence counterscreen, microsphere flow cytometry; stronger effect = higher value; in the data active means fluorescence intensity above about 16000; inconclusive means no clear call, values can overlap the other calls
Anthrax LF inh2 = Bacillus anthracis LF protease inhibitors, primary screen, biochemical, multiplex microsphere, MLPCN library; Lethal factor (Bacillus anthracis), P15917; multiplex microsphere protease cleavage assay; inhibition, % at 10 µM; hit rate 0.12% among 360,000; further: plate controls were buffer without enzyme for full effect and enzyme alone for no effect
BoNT A protease = BoNT/A light chain protease inhibitors, primary screen, biochemical, flow cytometry, MLPCN library. Botulinum neurotoxin type A light chain protease (Clostridium botulinum A str. ATCC 3502). multiplex microsphere protease substrate cleavage. inhibition, % at 10 µM. hit rate 0.17% among 360,000; further: plate controls were buffer without enzyme for full effect and enzyme alone for no effect
MazF activator = activators of E. coli MazEF toxin-antitoxin RNase, primary screen, biochemical, fluorescence, uHTS; hit rate 0.32% among 350,000; AID 504720, 2011; activation, % at 20 µM; FAM/BHQ RNA-DNA oligo cleavage fluorescence, 5 h; Endoribonuclease toxin MazF (Escherichia coli (strain K12)), P0AE70; in the data active means activation above about 50%
Target sequence (P0AE70 whole entry, looked up): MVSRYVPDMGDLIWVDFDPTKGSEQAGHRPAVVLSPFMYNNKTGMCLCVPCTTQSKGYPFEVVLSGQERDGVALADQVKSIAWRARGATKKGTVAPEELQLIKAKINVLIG
* hit, by the source's call; ? = inconclusive; . = not tested or not shown; + = active, no number. Sampled rows, rich in hits. Any-hit rate of the full collection: about 3.6%. Unless noted, no stated cut-off is given here; in the data, active means inhibition above about 30%; inconclusive means no clear call, values can overlap the other calls; inactive means below that.

SMILES	BoNT-F LC inh	Autofluor counter	Anthrax LF inh2	BoNT A protease	MazF activator
CCOC(=O)c1c(NC(=O)CSc2nc3ccccc3o2)sc(C)c1C	5.4	19163*	-4.0	?	-12.6
CCCC1NC(=O)c2cc3ccccc3cc2-n2c1nc1cc(F)ccc1c2=O (configuration not stated)	-2.8	3538	1.0	-0.4	0.7
O=C(O)CN1C(=O)S/C(=C\c2cccnc2)C1=O	-1.4	4571	-2.8	0.4	7.4
COc1cccc(CNc2nc3cc(-c4ccc(F)cc4)sc3c(=O)n2C)c1	5.3	3862	-0.3	-0.2	.
CCc1ccc(OCC(=O)Nc2ccc(S(=O)(=O)N3CCCC3)cc2)c(Br)c1	-4.6	23390*	-2.3	-3.2	1.4
Cc1ccc(NC(=S)NNC(=O)Cn2nc(C(F)F)cc2C(F)F)cc1	-0.2	2523	-0.7	-0.8	1.0
Cc1noc(C)c1CSCC(=O)N1CCN(c2ccc(F)cc2)CC1	-2.4	16984*	-3.2	-0.4	-14.3
COc1ccc(C2(C(=O)Nc3nncs3)CCCC2)cc1	0.6	22722*	-1.8	1.0	-3.2
Clc1ccc(-c2nc3ccccn3c2CN2CCOCC2)cc1	-13.2	4388	-4.3	-0.6	2.5
COc1cc(CNc2nccn3ccnc23)cc(OC)c1	-0.2	3454	-1.4	0.0	.
O=C(CSc1nnc2c(Cl)cc(C(F)(F)F)cn12)Nc1ccc2c(c1)OCO2	1.9	20358*	-4.4	?	-12.0
CC[C@]12c3[nH]c4cc(-c5ccco5)ccc4c3CCN1C(=O)[C@@H](CC(=O)NCCc1ccccn1)C[C@@H]2C(=O)N1CCN(C(=O)c2ccco2)CC1	-6.5	3843	-3.4	-0.3	6.4
Cc1csc(NC(=O)NCC2CCCC(CNC(=O)Nc3nc(C)cs3)C2)n1 (configuration not stated)	6.9	3828	-8.4	-0.7	6.3
CCOC(=O)C1C(=O)NC(c2ccccc2)=NC1c1ccc(Cl)cc1 (configuration not stated)	1.0	22764*	-2.2	1.6	8.9
Cc1ccc(O)c(C(=O)c2coc(=N)c(C(=O)NC(C)C)c2)c1	-0.1	20781*	-4.2	?	8.2
CS(=O)(=O)N(Cc1ccccc1)c1ccc(C(=O)NCc2ccccc2)cc1	3.7	22531*	-11.1	2.4	-1.4
O=C(N/C(=C\c1ccc(Br)cc1)C(=O)N1CCOCC1)c1ccc([N+](=O)[O-])cc1	-8.6	3647	-0.7	-4.1	5.3
CS(=O)(=O)N1CCN(c2ccccc2NC(=O)Nc2cccc(Cl)c2)CC1	13.1	2834	-9.9	-0.3	12.1
CCOC(=O)c1oc2cccc(O)c2c1C	-6.0	5806	-1.1	0.3	7.1
COc1cc(/C=C/C(=O)OC(C)C(=O)c2ccccc2)cc(OC)c1OC (configuration not stated)	?	?	-5.4	4.3	-4.0
N#CCSc1nc2ccc(N3CCCCC3)cc2c(=O)n1Cc1ccccc1	3.2	29809*	2.4	-1.1	9.6
Nc1cc(=O)[nH]c(SCC(=O)Nc2ccc(F)c(Cl)c2)n1	-6.3	21150*	0.6	-4.8	-0.5
COc1cc(C=C(C(C)=O)C(C)=O)ccc1O	17.7	3454	-0.2	1.1	8.9
CCc1cc(OCCCSc2nc(C)cc(=O)[nH]2)ccc1Cl	-2.9	24555*	-0.1	?	-12.3
CC(NS(=O)(=O)c1ccc(F)cc1)C(c1cccs1)N1CCN(C)CC1 (configuration not stated)	-3.9	24274*	-0.1	-2.9	-0.2
CC(=O)c1cn(CC(=O)Nc2ccccc2C(F)(F)F)c2ccccc12	-21.9	3223	-0.9	1.8	-8.4
Cn1cccc1/C=C1\CC(C(C)(C)C)C/C(=C\c2cccn2C)C1=O (configuration not stated)	-3.5	7066	2.3	2.7	107.8*
O=C1NC[C@H](CCCCN2C[C@H](Cc3ccc(O)cc3)N(CCc3ccccc3)C(=O)C2=O)N(CC2CCCCC2)C1=O	8.2	5470	-0.9	1.1	.
C1CCC(n2nnnc2CN2CCCC2)CC1	-2.7	23839*	-0.5	-1.0	2.3
